Measured values published in PubChem BioAssay AID741 (SRMLSC, 2007).
Records with an inconclusive call do not appear. Active and inactive are the calls of the source. Rule as the data show it: active = toxicity enhancement factor above about 0.054; inconclusive = between about 0.00067 and that limit; inactive = weaker than that.

Assay: reversers of MRP drug resistance, dose response, cell-based (AID 741)
Conditions: MRP-overexpressing cells, viability with/without cytotoxic drug; slope difference: measured here: slope difference tox minus reversal, stronger effect = higher value; toxicity enhancement factor: stronger effect = higher value; viability: measured here: viability series, compound alone, at 10 µM, stronger effect = lower value

| Structure (SMILES) | slope difference | toxicity enhancement factor | viability [%] |
| --- | --- | --- | --- |
| CCOC(=O)N1CCC(Nc2c(Nc3cccc(CC)c3)c(=O)c2=O)CC1 | 5.23 | 0.268 (active) | 73.6 |
| CC(C(=O)O)c1cccc(C(=O)c2ccccc2)c1 (configuration not stated) | -1.03 | -0.0105 (inactive) | 92.4 |
| CCn1c(N)c(C(=O)N2CCOCC2)sc1=S | -0.557 | -0.0052 (inactive) | 101 |
| C=CCOc1nc2c(c(=O)n(C)c(=O)n2C)n1Cc1c(Cl)cccc1Cl | -0.654 | -0.0108 (inactive) | 63.6 |
| O=C1Nc2cc(C(=O)N3CCN(Cc4ccccc4)CC3)ccc2SC1N1CCOCC1 (configuration not stated) | -0.0531 | -0.0007 (inactive) | 83.2 |
| C=CCN1C(=O)/C(=C2/Sc3ccccc3N2C)SC1=Nc1c(C)n[nH]c1C | 4.41 | 0.241 (active) | 66.9 |
| CCCn1c(=O)[nH]c(=O)c2[nH]cnc21 | -0.568 | -0.0054 (inactive) | 101 |
| CSc1cccc(NC(=O)C2CCN(S(C)(=O)=O)CC2)c1 | -0.244 | -0.0028 (inactive) | 94.7 |
| Cc1oncc1C(=O)Nc1ccc(C(F)(F)F)cc1 | -0.34 | -0.0035 (inactive) | 96.5 |
| COC(=O)C(C)Sc1nnc2n(-c3cccc(C)c3)c(=O)c3c4c(sc3n12)CCCC4 (configuration not stated) | 2.9 | 0.061 (active) | 85.9 |
| c1ccc(-c2nc(N3CCOCC3)c3ccccc3n2)nc1 | -2.79 | -0.0278 (inactive) | 87 |
| CC(=O)Nc1ccc(S(=O)(=O)NCCC(=O)NCCc2ccc(F)cc2)cc1 | 0.0009 | 0 (inactive) | 87.3 |
| COC(=O)Nc1ccc(S(=O)(=O)N2c3ccccc3CCC2C)cc1 (configuration not stated) | -2.95 | -0.0581 (inactive) | 20.1 |
| c1ccc2c(N3CCOCC3)nc(-c3ccncc3)nc2c1 | -1.84 | -0.0239 (inactive) | 66.1 |
| COC(=O)Nc1ccc(S(=O)(=O)Nc2cccc3ccccc23)cc1 | -0.0221 | -0.0003 (inactive) | 77.7 |
| O=C1CCCC2=C1C(c1cccs1)n1nc(SCc3ccccc3F)nc1N2 (configuration not stated) | 2.51 | 0.0631 (active) | 69.6 |
| CCCc1cc(Nc2c(C)n(C)n(-c3ccccc3)c2=O)n2c(nc3ccccc32)c1C#N | 4.27 | 0.0896 (active) | 97.6 |

| Structure (SMILES) | slope difference | toxicity enhancement factor | viability [%] |
| --- | --- | --- | --- |
| Cc1ccc(Cl)c(Nc2ccccc2C(=O)O)c1Cl | -0.97 | -0.0098 (inactive) | 92.5 |
| CCCN1C2=C(C(=O)CC(C)(C)C2)C(c2ccc(F)cc2)C2=C1c1ccccc1C2=O (configuration not stated) | 3.28 | 0.126 (active) | 64.6 |
| COc1ccc(NC(=O)C2C3C=CC(C3)C2C(=O)NCc2ccccn2)c(OC)c1 (configuration not stated) | -1.73 | -0.0167 (inactive) | 88.7 |
| Cc1cccc2cc(CN(Cc3nnnn3Cc3ccco3)C3CCCC3)c3nnnn3c12 | -1.43 | -0.027 (inactive) | 51.1 |
| Cn1c(=O)c2c(nc(NC3CCCCC3)n2CC(O)COc2ccccc2)n(C)c1=O (configuration not stated) | -0.557 | -0.0085 (inactive) | 68.8 |
| CSc1nnc(-c2cc3ccccc3cc2O)n1C | -0.153 | -0.0016 (inactive) | 101 |
| CC(Cc1ccc(O)c(O)c1)C(C)Cc1ccc(O)c(O)c1 (configuration not stated) | -0.864 | -0.009 (inactive) | 86.2 |
| O=C(COc1ccccc1)N1CCN(c2ncnc3c2cnn3-c2ccccc2)CC1 | -0.402 | -0.0084 (inactive) | 53.8 |
| c1ccc2c(c1)nc1n2CN(Cc2ccc3c(c2)OCO3)CN1 | -0.301 | -0.0032 (inactive) | 85.8 |
| CCN(C(=O)c1cn(C)c(=O)c2cc(OC)c(OC)cc12)c1cc(OC)ccc1OC | 4.18 | 0.129 (active) | 77.9 |
| Cc1nn(C)c(C)c1NC(=O)CSc1nc(C2CC2)nc2c1cnn2-c1ccccc1 | -1.07 | -0.0298 (inactive) | 27.3 |
| O=C(O)Cc1ccc(-c2ccccc2)cc1 | -0.343 | -0.0033 (inactive) | 99.6 |
| O=C(Cc1cccs1)N1CCC(c2nc3c(nnn3Cc3ccccc3Cl)c(=O)[nH]2)CC1 | -0.454 | -0.0052 (inactive) | 82.5 |
| Cc1cccc(Cn2c(NCC(C)O)nc3c2c(=O)n(C)c(=O)n3C)c1 (configuration not stated) | -0.509 | -0.0055 (inactive) | 93.7 |
| CC1CN(c2nc3ccccn3c(=O)c2/C=C(\C#N)S(=O)(=O)c2ccccc2)CC(C)O1 (configuration not stated) | 3.36 | 0.0581 (active) | 93.3 |
| CC(C)(C)C(=O)[C@@H]1[C@@H]2C(=O)N(C3CCCCC3)C(=O)[C@@H]2[C@H]2c3ccccc3C=CN12 | 2.83 | 0.061 (active) | 85.2 |
| CC(=O)Oc1cccc2c1C(=O)c1c(OC(C)=O)cc(C(=O)O)cc1C2=O | -1.12 | -0.0114 (inactive) | 89.5 |
